Compound activity from PubChem.
BaF3 tox = parental Ba/F3 viability inhibition as JAK2V617F counter-screen | CellTiter-Glo ATP luminescence | inhibition, % at 5.6 µM | hit rate 1.1% among 220,000;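 active = inhibition above a per-campaign cutoff, the mean inhibition of all tested compounds plus 3 SD, cut at about 27% in these data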;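 also: 0% = DMSO wells and 100% = JAK Inhibitor I control wells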
IEC-6 tox-1 = kills IEC-6 intestinal cells in KLF5 counter-screen; AID 1825; IEC-6 cytotoxicity, luminescence viability; hit rate 0.78% among 290,000; inhibition, % at 5 µM;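 also: 0% = plate median of test compound wells and 100% = cytotoxic reference compound wells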
APP transl inh = APP translation inhibition | SH-SY5Y APP 5'UTR-luciferase reporter, luminescence | inhibition, % at 2 µM | hit rate 0.82% among 190,000 | AID 1285;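 active = inhibition above a set limit, derived from the sample mean plus 3 SD, cut at about 45% in these data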
KLF5 inh = inhibitors of KLF5 expression | AID 1700 | DLD-1 KLF5 promoter-luciferase reporter, luminescence | inhibition, % at 5 µM | hit rate 0.23% among 290,000;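 active = inhibition above a per-plate limit of that plate's mean compound inhibition plus 3 SD, cut at about 60% in these data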;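 also: 0% = DMSO wells and 100% = LY294002 at 200 µM; higher means less KLF5 promoter-driven luciferase light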
Ba/F3 V617F tox = loss of viability in JAK2V617F-driven Ba/F3 cells; hit rate 1.1% among 220,000; AID 1446; Ba/F3 EpoR-JAK2V617F viability, ATP luminescence; inhibition, % at 5.6 µM;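 active = inhibition above the campaign mean plus 3 SD over all tested compounds, cut at about 24% in these data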;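 also: cytokine-independent growth of Ba/F3 cells driven by EpoR plus mutant JAK2; 0% = DMSO-treated cells and 100% = JAK inhibitor I control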
KLF5 inh confirm = confirmation of KLF5 inhibitors; hit rate 79% among 610; inhibition, % at 4 µM; shares compounds with KLF5 inh; DLD-1 KLF5 promoter firefly luciferase reporter, luminescence;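 active = inhibition above a set limit taken from the earlier primary screen, cut at about 63% in these data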;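 also: 0% = DMSO wells and 100% = LY294002 at 200 µM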
IEC-6 tox-2 = kills rat IEC-6 cells in KLF5 counter-screen; shares compounds with KLF5 inh; IEC-6 rat intestinal cells, viability luminescence; inhibition, % at 4 µM; hit rate 56% among 610; AID 1905; in the data active = inhibition above about 23%;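 also: cells exposed to compounds for 48 hours before viability read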
IEC-6 cytotox cf = IEC-6 cytotoxicity, confirmation assay; inhibition, % at 5 µM; hit rate 63% among 1,900; IEC-6 rat intestinal epithelial viability, luminescence; shares compounds with IEC-6 tox-1;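 also: 0% = vehicle and 100% = reference cytotoxic drug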
An asterisk follows results filed as active; x = no result given. Rows were chosen to be rich in hits. Some 1.9% of all compounds tested hit in one or more screens of this group. Rule as the data show it, unless noted: active = inhibition above about 22%; inactive = the rest.

SMILES | BaF3 tox | IEC-6 tox-1 | APP transl inh | KLF5 inh | Ba/F3 V617F tox | IEC-6 cytotox cf | others
O=C(Cc1c(Cl)cccc1Cl)NC1=NCCS1 | 1 | 0 | -11 | 0 | -4 | x
Cc1nn(-c2ccccc2)c(C)c1/C=N/NC(=O)c1cc(-c2ccccc2)n[nH]1 | 78* | 77* | 95* | 63* | 71* | 58* | KLF5 inh confirm=84*;IEC-6 tox-2=65*
O=C(N/N=C(\c1ccccc1)c1cccnc1)c1cccc(F)c1 | x | 100* | x | 68* | x | 80* | KLF5 inh confirm=84*;IEC-6 tox-2=75*
COCc1ccc(C(=O)N2CCCC(Nc3ccc4c(c3)OCCO4)C2)o1 (stereo not given) | x | 0 | x | -21 | x | x
O=[N+]([O-])c1c(Nc2ccc(O)cc2)cc(Cl)c2nonc12 | x | 101* | x | 26 | x | 68*
Cc1cc(NC2CCCCC2)nc2ccccc12 | 6 | 19 | -4 | -34 | 6 | x
COc1ccc(S(=O)(=O)NCc2ccccn2)cc1NC(=O)c1ccccc1F | x | 76* | x | 64* | x | 52* | KLF5 inh confirm=81*;IEC-6 tox-2=53*
Cc1sc2ncnc(N/N=C/c3cccc(O)c3)c2c1C | 0 | 5 | -39 | -4 | 2 | x
Cc1cc(C(=O)COC(=O)c2ccccc2O)c(C)n1Cc1cccs1 | 2 | -3 | -8 | 81* | -3 | x | KLF5 inh confirm=78*;IEC-6 tox-2=-10
COc1ccc(NC(=O)c2c(-c3c(Cl)cccc3Cl)noc2C)c(OC)c1 | x | 12 | x | 11 | x | x
Cc1nsc2nc3c(F)c(F)c(F)c(F)c3cc12 | x | 29* | x | -2 | x | 5
CCC(=O)NC(c1ccco1)c1cc(Cl)c2cccnc2c1O (stereo not given) | 9 | -5 | -4 | 13 | 0 | x
COc1ccc2c(c1)C=C([C@@H]1C[C@H]3CN(c4ccccc4)C(=O)[C@]34CCCN14)CO2 | 101* | 87* | -3 | 75* | 99* | 1 | KLF5 inh confirm=-5;IEC-6 tox-2=4
O=C(Nc1ccc(Cl)cn1)c1cccc2c(Br)cccc12 | x | 82* | x | 62* | x | 14 | KLF5 inh confirm=-10;IEC-6 tox-2=14
C[C@@H]1C=CC(=O)O[C@@H]1c1ccc(C(F)(F)F)cc1 | x | 6 | x | 62* | x | x | KLF5 inh confirm=38;IEC-6 tox-2=14
COc1ccc(CCN(C)CC(O)c2ccccc2)cc1OC (stereo not given) | 2 | -7 | -8 | -24 | -1 | x
O=C(Nc1nc2ccccc2[nH]1)c1ccccc1F | 46* | 43* | 1 | 76* | 50* | 57* | KLF5 inh confirm=75*;IEC-6 tox-2=46*
COc1cccc(/C=N/Nc2ccc([N+](=O)[O-])cn2)c1O | x | 10 | x | 85* | x | x | KLF5 inh confirm=72*;IEC-6 tox-2=7
CCC(=O)NC(c1ccccc1Cl)c1c(O)ccc2ccccc12 (stereo not given) | -1 | -3 | -17 | -8 | -3 | x
N/C(=N\OC(=O)CSc1ccccc1)c1ccc([N+](=O)[O-])cc1 | 5 | 1 | -38 | -50 | 0 | x
O=Cc1ccc2ccc3cccnc3c2n1 | x | 2 | x | 78* | x | x | KLF5 inh confirm=-4;IEC-6 tox-2=-5
CSc1ccccc1OCc1cc(C(=O)N2CCC(Oc3cccnc3)CC2)no1 | x | 1 | x | -63 | x | x
CC(=O)c1ccc(NC(=O)Cn2cnc(S(=O)(=O)N3CCC(C)CC3)c2)cc1 | x | 4 | x | -21 | x | x
COC(=O)c1ccc(C(=O)NC2CCCc3c2cnn3-c2ccc(C)c(C)c2)cc1 (stereo not given) | x | 76* | x | 68* | x | 58* | KLF5 inh confirm=76*;IEC-6 tox-2=55*
COc1ccc(OCC(=O)NNC(=O)c2ccc3c(=O)n4c(nc3c2)CCC4)cc1 | x | -1 | x | -7 | x | x
SMILES | BaF3 tox | IEC-6 tox-1 | APP transl inh | KLF5 inh | Ba/F3 V617F tox | IEC-6 cytotox cf | others
CN=c1scc(-c2ccccc2F)n1/N=C/c1ccc[nH]1 | 9 | -5 | 55* | 94* | 5 | x | KLF5 inh confirm=106*;IEC-6 tox-2=2
CCCc1nc2c(=O)n(C)c(=O)nc-2n(C)n1 | 85* | 19 | 30 | 72* | 73* | x | KLF5 inh confirm=112*;IEC-6 tox-2=49*
Oc1c(CN2CCN(c3ccccc3)CC2)cc(Br)c2cccnc12 | 12 | 13 | x | 52 | 20 | x | KLF5 inh confirm=57;IEC-6 tox-2=15
CCOC(=O)C(C)Oc1cccc2c(=O)n(CC(=O)NCc3ccco3)ccc12 (stereo not given) | 68* | 77* | 94* | 77* | 77* | 52* | KLF5 inh confirm=80*;IEC-6 tox-2=55*
COc1ccnc2c1c(=O)n(Cc1ccccc1Cl)c(=O)n2C | x | -4 | x | -18 | x | x
COc1cccc(/C=N/Nc2ccc(C(=O)O)cc2)c1O | 3 | -5 | 80* | 100* | 1 | x | KLF5 inh confirm=111*;IEC-6 tox-2=-7
COc1ccccc1OCC(O)Cn1c(=N)n(Cc2ccccc2)c2ccccc21 (stereo not given) | 17 | 4 | -30 | -52 | 16 | x
CCNC(C(=O)c1c[nH]c2c(CC)cccc12)c1ccccc1 (stereo not given) | x | 2 | x | -35 | x | x
CN(C(=O)CSc1nc(-c2ccc(C(C)(C)C)cc2)c(C#N)c(=O)[nH]1)C1CCCCC1 | x | -2 | x | -7 | x | x
C/C=C/C(O)c1ccc2ccccc2c1 (stereo not given) | x | -1 | x | 9 | x | x
COc1cc(-c2nnc3n2N=C(c2ccccc2)CS3)cc(OC)c1OC | 81* | 77* | 94* | 79* | 74* | 67* | KLF5 inh confirm=73*;IEC-6 tox-2=69*
O=C(CCl)N(CCc1ccccc1)CCc1ccccc1 | x | -5 | x | -32 | x | x
Cc1ccccc1-c1cnn(-c2cccc([N+](=O)[O-])c2)c1N | 8 | -4 | -8 | -33 | 2 | x
O=C(O)c1ccc(NC(=O)c2cccc(S(=O)(=O)Nc3ccc(C(=O)O)cc3)c2)cc1 | x | 0 | x | -14 | x | x
CC(=O)NC(c1ccc(C)cc1)c1cc(Cl)c2cccnc2c1O (stereo not given) | x | 94* | x | 64* | x | 69* | KLF5 inh confirm=83*;IEC-6 tox-2=69*
COc1ccccc1NC(=O)CN1CCN(CC(=O)Nc2ccc(F)cc2F)CC1 | x | 7 | x | -65 | x | x
CSc1nnc(NC(=O)c2ccc3c(c2)OCO3)s1 | x | -3 | x | 75* | x | x | KLF5 inh confirm=62;IEC-6 tox-2=-2
CCc1ccc(NC(=O)C(=O)NCc2ccccn2)cc1 | -4 | 1 | -10 | -105 | -3 | x
Cc1ccc2nc(NC(=O)[C@H](C)N3C(=O)C4CC=CCC4C3=O)sc2c1 (stereo not given in full) | 1 | 4 | 18 | 74* | -4 | x | KLF5 inh confirm=56;IEC-6 tox-2=3
CCOC(=O)NC(=O)CSc1nnc(C2CC2)n1Cc1ccco1 | 7 | 0 | -1 | -12 | -3 | x
COC(C(=O)Nc1ccnn1C1CCN(C(=O)c2ccc(C)cc2)CC1)c1ccccc1 (stereo not given) | x | 3 | x | -28 | x | x
O=C(N/N=C/c1cc(Br)cc(Br)c1O)c1ccncc1 | -5 | 24* | 26 | 78* | 4 | 14 | KLF5 inh confirm=88*;IEC-6 tox-2=40*
CCCOc1ccc(CSC(=N)N)cc1C(=O)OC | 0 | -1 | x | -13 | 0 | x
CN(CC1CCCO1)S(=O)(=O)c1ccc(C(=O)Nc2nc(-c3ccccn3)cs2)cc1 (stereo not given) | 61* | 57* | 74* | 56 | 70* | 52*
C/C(=N\Nc1nc(C)cc(-c2ccccc2)n1)c1ccc(O)cc1 | x | 15 | x | -63 | x | x
